Several values for one entry are separate records, joined by “and”; a condition that tells them apart may be missing. Equal values may be shown once. Results filed as inconclusive are left out. Activity calls are given as the source filed them. Unless noted, the call rests on the fitted dose curve; in most records, active means well fitted curve in the direction sought with a large enough effect; inconclusive means small, poorly fitted or top-dose-only effect, or another doubt; inactive means no such curve, though single readings can be large; an effect the other way counts as inactive or inconclusive.
Experiments:
[1] = target: Glucocorticoid receptor (Homo sapiens) (UniProt P04150); test: GR-GFP Redistribution (AID 450;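 active means compounds whose dose series gives a full or clear partial fitted curve of increased nuclear translocation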; further: potency means the concentration at half of the fitted maximal effect); conditions: U2OS GR-GFP nuclear translocation, laser cytometry, 2 h
[2] = target: Pyruvate kinase (Leishmania mexicana) (UniProt Q27686); test: qHTS Validation Assay for Inhibitors of Leishmania Mexicana Pyruvate Kinase (AID 945);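 further: 0% = DMSO only neutral control wells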; conditions: purified L. mexicana pyruvate kinase, enzyme activity, E451W mutant enzyme; series mostly up to 57.5 µM
Summary of the method: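 Compounds are tested as eight-point concentration series. Reactions contain 0.2 nM LmPYK E451W, 0.5 mM PEP, 0.1 mM ADP, 7 mM MgCl2 and 50 mM KCl at pH 7.2, run 1 h at room temperature, then read by PKLight luminescence.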

[3] = target: Pyruvate kinase PKM (Homo sapiens) (UniProt P14618); test: qHTS Assay for Activators of Human Muscle Pyruvate Kinase (AID 954; active means well fitted curve in the direction sought with a large enough effect, not every such curve was filed as active;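 further: 0% = uninhibited enzyme and -100% = no enzyme or full thiadiazolimine inhibition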); conditions: purified human muscle pyruvate kinase, luciferase-coupled luminescence, 1 h; series mostly up to 57.5 µM
Summary of the method: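 Screening used highly purified human pyruvate kinase M2 under submaximal activity, with PEP at its Km and ADP below Km. After an hour at room temperature, ATP was read by luciferase luminescence.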

[4] = target: Alpha-galactosidase (Coffea arabica) (UniProt Q42656); test: Counterscreen for Glucocerebrosidase Inhibitors: qHTS Assay for Coffee Bean alpha-Galactosidase at pH 4.5 (AID 957); conditions: purified coffee bean alpha-galactosidase, fluorogenic substrate; series mostly up to 76.9 µM;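 further: plate controls were enzyme alone for no effect and no enzyme for full effect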
Summary of the method: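 Enzyme is added first (2 nM final), then compounds titrated from 0.7 nM to 77 uM, then 80 uM 4-methylumbelliferyl alpha-D-galactopyranoside; after 20 min at room temperature a pH 10 NaOH/glycine stop precedes fluorescence reading at 365/440 nm.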

[5] = Cell Viability - BJ (AID 421; calls by dose curve;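 further: potency means the concentration at half of the fitted maximal effect; cells exposed to compound for 40 hours at 37 °C before readout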); conditions: BJ fibroblast viability, qHTS
Summary of the method: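 Quantitative HTS: ATP depletion in BJ cells after 40 hr compound exposure in complete culture medium, detected with CellTiter-Glo; AC50 from standard Hill fits.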

[6] = Cellular Toxicity (caspase-3) BJ (AID 658); conditions: BJ fibroblasts, luminescence, normalized: DMSO 0%, staurosporine 100%; series mostly up to 91.7 µM
Summary of the method: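 Plated BJ cells (1000/well) rested 5 hr, received compound for 16 hr at 37 °C, then Caspase-Glo 3/7 reagent for 1 hr at room temperature before luminescence reading.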

[7] = Cellular Toxicity (caspase-3) SK-N-SH (AID 661); conditions: SK-N-SH caspase-3 activation, qHTS; series mostly up to 91.7 µM
Summary of the method: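 Cells were seeded and incubated 5 hr at 37 °C, dosed with compound over a concentration range for 16 hr, then given Caspase-Glo 3/7 reagent for 1 hr at room temperature before luminescence reading.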

[8] = Cellular Toxicity (caspase-3) N2a (AID 665); conditions: N2a cells, luminescence, normalized: DMSO 0%, 10 µM staurosporine 100%; series mostly up to 92.2 µM;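 further: compound exposure lasted 16 h at 37 °C before readout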
Summary of the method: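 Caspase-3/7 activation, measured as increased luminescence from aminoluciferin release, is quantified in mouse N2a cells exposed to compounds for 16 h. Values are normalized to DMSO and 10 uM staurosporine, with AC50 derived by Hill modelling.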

[9] = Cell Viability - LYMP1-002 - Assay at 16 hr (AID 948); conditions: LYMP1-002 lymphoblastoid cell viability; series mostly up to 92.2 µM;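 further: 0% = DMSO alone and full effect = 92 µM tetraoctylammonium bromide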
Summary of the method: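 LYMP1-002 human lymphoblastoid cells, 2500/well, were treated with compounds for 16 hr at 37 C in complete medium. Viability was read as intracellular ATP by CellTiter-Glo luminescence, and AC50 was derived from a Hill fit to concentration-response data.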

[10] = Cell Viability - LYMP2-011 (AID 969); conditions: LYMP2-011 lymphoblastoid cells viability; series mostly up to 92.2 µM;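 further: 0% = DMSO only and full inhibition = 92 µM tetraoctylammonium bromide; nearly all actives have a fitted effect of over 60% in size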
Summary of the method: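 In this qHTS cytotoxicity format, compounds are tested across concentrations on human lymphoblastoid cells in complete medium for 24 hours at 37 C. Viability is taken as cellular ATP measured by luciferase luminescence.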

[11] = Cell Viability - LYMP2-008 (AID 980); conditions: LYMP2-008 lymphoblastoid cell viability, qHTS; series mostly up to 92.2 µM;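 further: cells exposed to compound for 24 h at 37 °C; on the % scale 0 is the no-effect control and ±100 the full control effect; nearly all actives have a fitted effect of over 60% in size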
Summary of the method: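 Cells seeded at 2500/well and rested 5 hr at 37 C; compounds added over a concentration range and incubated 24 hr at 37 C; CellTiter-Glo added, 30 min at room temperature; luminescence read and AC50 fitted with Hill model.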

[12] = Cell Viability - LYMP2-018 (AID 985); conditions: LYMP2-018 lymphoblastoid cells, viability (qHTS); series mostly up to 92.2 µM;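 further: compound exposure lasted 24 hr at 37 °C; plate controls were DMSO only for no effect and tetraoctylammonium bromide at 92 µM for full effect; nearly all actives have a fitted effect of over 50% in size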
Summary of the method: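 Seed 2500 lymphoblastoid cells per well, incubate 5 hr at 37 C, add compound and incubate 24 hr at 37 C, add CellTiter-Glo, wait 30 min at room temperature, then read luminescence.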

[13] = Cell Viability - LYMP1-002 - Assay at 24 hr (AID 993); conditions: LYMP1-002 lymphoblastoid cells viability; series mostly up to 92.2 µM; further: on the % scale 0 is the no-effect control and ±100 the full control effect
Summary of the method: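 Acute toxicity is measured as concentration-dependent loss of cellular ATP in a human lymphoblastoid line (Coriell LYMP1-002) after 24 h treatment in complete medium. ATP is quantified by luciferase luminescence and AC50 derived by Hill modelling.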

[14] = qHTS assay for cell viability of HEK293 cells (AID 743288); conditions: ATP luminescence (CellTiter-Glo), 18 h, stronger effect = lower value; further: on the % scale 0 is the no-effect control and ±100 the full control effect; nearly all actives have a fitted effect of over 50% in size
Summary of the method: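 Steps: plate 2,000 parental HEK293 cells per well; incubate ≥5 h, 37 C; add compounds in DMSO; incubate 18 h, 37 C; add CellTiter-Glo; wait 30 min at room temperature; read luminescence.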

[15] = qHTS assay for small molecule activators of the human pregnane X receptor (PXR) signaling pathway (AID 720659; call rule not given here; further: 0% is about no effect); conditions: DPX-2 HepG2 CYP3A4-luciferase, 24 h; series mostly up to 92.3 µM
[16] = Cellular Toxicity (caspase-3) H-4-II-E (AID 663); conditions: H-4-II-E rat hepatoma; Potency: caspase-3 activation; series mostly up to 92.2 µM;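 further: cells exposed to compound for 16 hr before readout; 0% = DMSO basal and 100% = 100 µM tamoxifen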
Summary of the method: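 Caspase 3/7 activation measured in H-4-II-E cells in complete culture medium after 16 hr treatment at 37 °C, using luciferase-coupled substrate readout; AC50 values come from Hill-equation fits of normalized concentration-response data.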

[17] = MultiTox-Fluor Cytotoxicity Assay - LYMP1-003 - Dead Cells (AID 961); conditions: LYMP1-003 lymphoblastoid cells, dead-cell protease fluorescence; series mostly up to 92.2 µM;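 further: cells exposed to compound for 16 h at 37 °C; 0% = DMSO and 100% = tetraoctylammonium bromide; nearly all actives have a fitted effect of over 70% in size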
Summary of the method: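 Acute toxicity is scored as increased dead-cell protease activity in human lymphoblastoid LYMP1-003 cells after 16 h compound exposure in complete culture medium. Activity is normalized to DMSO basal and 15 uM tetraoctylammonium bromide as full response.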

[18] = Cell Viability - LYMP1-003 - Assay at 40 hr (AID 964); conditions: LYMP1-003 lymphoblastoid viability; series mostly up to 92.2 µM; further: on the % scale 0 is the no-effect control and ±100 the full control effect; nearly all actives have a fitted effect of over 60% in size
Summary of the method: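 Luminescent ATP signal (CellTiter-Glo) served as the viability read-out after 40 hr compound treatment of human lymphoblastoid LYMP1-003 cells at 37 C. Decreases in ATP were fitted with the Hill equation to give AC50.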

[19] = Cell Viability - LYMP2-019 (AID 973); conditions: LYMP2-019 lymphoblastoid cell line viability; series mostly up to 92.2 µM;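 further: cells exposed to compound for 24 h at 37 °C; 0% = DMSO alone and full effect = 92 µM tetraoctylammonium bromide; nearly all actives have a fitted effect of over 55% in size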
Summary of the method: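 Cytotoxicity is scored as a concentration-dependent drop in cellular ATP after cells (2500/well) receive compound for 24 hr at 37 C. Tetraoctylammonium bromide serves as positive control.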

[20] = Cell Viability - LYMP2-023 (AID 975); conditions: LYMP2-023 lymphoblastoid cell viability; series mostly up to 92.2 µM;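 further: plate controls were DMSO only for no effect and 92 µM tetraoctylammonium bromide control for full effect; nearly all actives have a fitted effect of over 55% in size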
Summary of the method: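 Steps: seed 2500 human lymphoblastoid cells per well, incubate 5 hr at 37 C, add compound for 24 hr at 37 C, add CellTiter-Glo, hold 30 min at room temperature, read luminescence. AC50 derived by Hill modelling.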

Alpha-galactosidase (Coffea arabica), sequence (Q42656 whole entry, looked up): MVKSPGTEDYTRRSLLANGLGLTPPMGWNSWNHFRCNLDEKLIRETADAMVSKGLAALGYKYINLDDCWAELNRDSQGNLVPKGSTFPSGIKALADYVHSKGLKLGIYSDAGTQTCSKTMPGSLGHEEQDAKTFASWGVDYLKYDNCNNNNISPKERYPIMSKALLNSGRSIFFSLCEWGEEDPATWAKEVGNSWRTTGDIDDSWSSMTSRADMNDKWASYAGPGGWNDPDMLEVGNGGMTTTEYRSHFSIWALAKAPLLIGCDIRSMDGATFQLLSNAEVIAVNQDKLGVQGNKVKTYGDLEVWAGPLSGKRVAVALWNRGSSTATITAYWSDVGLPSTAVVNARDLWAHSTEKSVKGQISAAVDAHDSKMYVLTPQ
Pyruvate kinase PKM (Homo sapiens), sequence (P14618 whole entry, looked up): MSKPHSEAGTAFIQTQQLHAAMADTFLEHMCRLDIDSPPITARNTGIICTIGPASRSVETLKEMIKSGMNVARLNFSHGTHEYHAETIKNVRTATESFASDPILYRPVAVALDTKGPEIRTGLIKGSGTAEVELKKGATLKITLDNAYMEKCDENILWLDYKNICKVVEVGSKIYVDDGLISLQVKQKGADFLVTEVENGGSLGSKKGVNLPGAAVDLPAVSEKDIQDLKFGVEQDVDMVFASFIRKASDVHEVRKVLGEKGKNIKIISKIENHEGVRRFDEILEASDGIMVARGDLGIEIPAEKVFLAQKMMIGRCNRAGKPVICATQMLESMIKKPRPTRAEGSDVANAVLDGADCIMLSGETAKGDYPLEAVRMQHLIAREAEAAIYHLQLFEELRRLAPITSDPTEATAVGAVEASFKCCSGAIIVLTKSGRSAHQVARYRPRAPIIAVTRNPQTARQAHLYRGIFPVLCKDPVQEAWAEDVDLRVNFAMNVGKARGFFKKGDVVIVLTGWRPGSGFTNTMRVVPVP
Pyruvate kinase (Leishmania mexicana), sequence (Q27686 2-499 E452W): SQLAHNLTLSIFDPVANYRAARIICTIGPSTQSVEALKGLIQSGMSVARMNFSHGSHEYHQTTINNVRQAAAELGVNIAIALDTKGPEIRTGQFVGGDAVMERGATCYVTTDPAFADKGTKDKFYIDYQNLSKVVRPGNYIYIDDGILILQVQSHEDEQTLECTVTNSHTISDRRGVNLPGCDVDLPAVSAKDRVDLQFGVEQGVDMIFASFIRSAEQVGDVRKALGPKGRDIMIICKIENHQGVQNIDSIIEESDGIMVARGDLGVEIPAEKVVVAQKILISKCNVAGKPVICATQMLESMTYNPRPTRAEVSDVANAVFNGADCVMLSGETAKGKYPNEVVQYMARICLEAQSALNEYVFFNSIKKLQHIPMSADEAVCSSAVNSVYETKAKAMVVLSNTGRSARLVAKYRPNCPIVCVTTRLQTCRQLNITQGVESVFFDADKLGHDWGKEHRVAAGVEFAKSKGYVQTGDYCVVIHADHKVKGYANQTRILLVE
Glucocorticoid receptor (Homo sapiens), sequence (P04150 whole entry, looked up): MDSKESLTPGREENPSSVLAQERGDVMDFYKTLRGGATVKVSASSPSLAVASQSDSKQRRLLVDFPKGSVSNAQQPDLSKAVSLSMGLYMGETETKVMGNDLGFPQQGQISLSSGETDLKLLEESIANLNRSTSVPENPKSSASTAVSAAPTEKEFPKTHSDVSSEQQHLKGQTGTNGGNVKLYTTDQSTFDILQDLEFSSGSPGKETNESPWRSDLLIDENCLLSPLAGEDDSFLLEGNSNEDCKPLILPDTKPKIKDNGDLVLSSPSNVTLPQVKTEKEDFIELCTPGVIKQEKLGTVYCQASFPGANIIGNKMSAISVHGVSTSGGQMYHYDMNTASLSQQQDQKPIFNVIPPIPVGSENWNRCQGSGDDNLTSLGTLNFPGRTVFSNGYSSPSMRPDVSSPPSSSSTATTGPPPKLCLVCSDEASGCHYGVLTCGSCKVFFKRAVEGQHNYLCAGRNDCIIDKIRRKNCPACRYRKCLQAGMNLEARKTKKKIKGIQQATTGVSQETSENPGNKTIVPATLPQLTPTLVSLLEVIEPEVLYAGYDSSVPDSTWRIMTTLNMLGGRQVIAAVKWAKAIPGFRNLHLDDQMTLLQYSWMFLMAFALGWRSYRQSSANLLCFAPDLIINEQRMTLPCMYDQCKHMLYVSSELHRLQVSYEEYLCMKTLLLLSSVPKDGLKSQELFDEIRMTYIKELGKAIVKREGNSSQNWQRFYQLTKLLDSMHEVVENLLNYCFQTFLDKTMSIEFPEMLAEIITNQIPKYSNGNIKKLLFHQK

N[C@H](Cn1ccc(=O)[nH]c1=O)C(=O)O
inactive: Potency [1] > 46 µM | outcome [2] | outcome [3] | outcome [4]

CO[C@@H]1CC=C2CCN3CCC4=C(CC(=O)OC4)[C@]23C1
inactive: Potency [1] > 46 µM | outcome [2] | outcome [3] | outcome [4]

CC(=O)[C@@H]1CC[C@H]2[C@H]3CC[C@H]4C[C@@H](O)CC[C@]4(C)[C@@H]3CC[C@]12C
inactive: Potency [1] > 46 µM | outcome [2] | outcome [3] | outcome [4]

C[C@@]12CC[C@H]3[C@@H](CC=C4C[C@H](OS(=O)(=O)O)CC[C@]43C)[C@H]1CCC2=O
inactive: Potency [1] > 46 µM | outcome [2] | outcome [3] | outcome [4]

CN1C[C@@H](CS(=O)(=O)N(C)C)C[C@H]2c3cccc4c3c(cn4C)C[C@@H]21
inactive: Potency [1] > 46 µM | outcome [2] | outcome [3] | outcome [4]

CCCN1CC[C@@H]2c3cc(O)ccc3CC[C@H]21
inactive: Potency [1] > 46 µM | outcome [2] | outcome [3] | outcome [4]

NC(=O)CN1C[C@@H](O)CC1=O
inactive: Potency [1] > 46 µM | outcome [2] | outcome [3] | outcome [4]

N[C@H](Cn1oc(=O)[nH]c1=O)C(=O)O
inactive: Potency [1] > 46 µM

C[Se]C[C@@H](N)C(=O)O
inactive: Potency [1] > 46 µM | outcome [2] | outcome [3] | outcome [4]

C[C@@]12CC[C@H]3[C@@H](CC[C@@H]4C[C@H](O)CC[C@]43C)[C@H]1CC[C@H]2O
inactive: Potency [1] > 46 µM | outcome [2] | outcome [3] | outcome [4]

CC(C)C[C@H](NP(=O)(O)O[C@@H]1O[C@@H](C)[C@@H](O)[C@@H](O)[C@H]1O)C(=O)N[C@@H](Cc1c[nH]c2ccccc12)C(=O)O
inactive: Potency [1] > 46 µM | outcome [2] | outcome [3] | outcome [4]

N[C@H](CCl)C(=O)O
inactive: outcome [2] | outcome [3] | outcome [4]

ClC(Cl)Br
inactive: Potency [5] > 92 µM | outcome [6] | Potency [7] | outcome [8] | outcome [9] | Potency [10] | Potency [11] | Potency [12] | Potency [13] | max response [14] 7.42% | outcome [15]

Nc1ccc(Cc2ccc(N)cc2)cc1
inactive: Potency [5] > 92 µM | outcome [6] | Potency [7] | Potency [16] | outcome [9] | Potency [17] | Potency [18] | Potency [10] | Potency [19] | Potency [20] | Potency [11] | Potency [12] | Potency [13] | max response [14] 9.53% and -1.85% | outcome [15]

Clc1ccc(Cl)c(Cl)c1
inactive: outcome [6] | Potency [7] | Potency [16] | outcome [8] | outcome [9] | Potency [17] | Potency [18] | Potency [10] | Potency [20] | Potency [11] | Potency [13] | max response [14] 9.56% and -10%
